About 3,200 (1.1%) of roughly 300,000 compounds were called active. No stated cut-off is given here; in the data, active means inhibition above about 75%; inconclusive means no clear call, values can overlap the other calls; inactive means below that; tested in HMLE shEcad cells. The sample as a whole holds a higher share of actives than the screen did.

The assay can be described thus: growth suppression of cancer stem-like cells – cell-based, luminescence, primary screen (AID 2717). The conditions noted are these: cancer stem cell-like cells viability, at 7.5 µM, active compounds read high.
As for `Cc1nc2ccc(NC(=O)c3cccc(S(=O)(=O)N4CCOCC4)c3)cc2s1`, the inhibition is -13.4% (inactive).

In the case of `O=C(Nc1ccccc1Cl)Nn1cnnc1`, the inhibition is -3.82% (inactive).

On to `O=C(Nc1ncc([N+](=O)[O-])s1)C1COc2ccccc2O1` (stereo not drawn), for which the inhibition is 54.2% (inactive).

On to `CCC1(C)NC(=O)N(CC(=O)N2CCN(c3cccc(Cl)c3)CC2)C1=O` (stereo not drawn), for which the inhibition was 3.29% (inactive).

Turning to `O=C(Nc1ccccc1)/C(=C/c1ccc([N+](=O)[O-])cc1)NC(=O)c1ccccc1`, the inhibition was -13% (inactive).

Regarding `Cc1cc(C)cc(OCC(=O)Nc2ccc(N3CCOCC3)cc2N2CCOCC2)c1`, the inhibition is 6.1% (inactive).

On to `Cc1ccc(CC(=O)Nc2ccc(OC(F)F)c(Cl)c2)cc1C`, for which the inhibition was 33.3% (inactive).

On to `O=C(NCc1ccc2c(c1)OCO2)c1cc([N+](=O)[O-])ccc1N1CCOCC1`, for which the inhibition was 46.4% (inactive).

For the molecule `CC(=O)C1C(c2ccc(Cl)cc2)NC(=O)NC1(O)C(F)(F)F` (stereo not drawn), the inhibition is -6.38% (inactive).

`O=C(/C=C/c1ccc2c(c1)OCCO2)c1ccc(O)cc1`: the inhibition is 19.1% (inactive).

In the case of `O=C(Cn1cnc2ccccc2c1=O)NNC(=O)c1ccccc1F`, the inhibition is -14% (inactive).

Consider `COc1cccc(/C(C)=N/Nc2ncc(Cl)cc2Cl)c1`, for which the inhibition was 24.2% (inactive).

As to `CCc1ccc(NC(=O)COC(=O)c2cccs2)cc1`, the inhibition was -11.1% (inactive).

With `Cn1cccc1C(=O)OCC(=O)NCCc1ccccc1`, the inhibition was 6.32% (inactive).

As to `COc1ccc(S(=O)(=O)N2CCOCC2)cc1NC(=O)CSc1nnc(NC2CC2)s1`, the inhibition is -7.56% (inactive).

`CC(C)(C)OC(=O)C[C@@H]1C/C=C\C[C@@H](CC(=O)N[C@@H](CO)Cc2ccccc2)C(=O)N2CCC[C@H]2COC1=O`: the inhibition was -16.5% (inactive).

As for `CN(CCc1ccccc1)C(=O)c1cccc(NC(=O)Cc2ccc([N+](=O)[O-])cc2)c1`, the inhibition is -6.88% (inactive).

As for `O=C1c2cccc3cc(Br)cc(c23)C(=O)N1Nc1ccccc1`, the inhibition is 6.61% (inactive).

With `Nn1c(SCC(=O)Nc2ccc3c(c2)CCC3)nnc1C1CC1`, the inhibition was -6.39% (inactive).

As to `O=C(CN1C(=O)NC2(CCOc3ccccc32)C1=O)Nc1cccc([N+](=O)[O-])c1` (stereo not drawn), the inhibition was 0.94% (inactive).

`COc1ccc(C(=O)Nc2cc(S(=O)(=O)N3CCCC3)ccc2Cl)cc1`: the inhibition was 7.7% (inactive).

In the case of `O=C1CC(c2ccccc2)=NN1c1ccc([N+](=O)[O-])cc1`, the inhibition was 101% (active).

On to `CC(C)=CCCC1(C)C=Cc2c(ccc3c2[nH]c2cc(O)c(C)cc23)O1` (stereo not drawn), for which the inhibition is 101% (active).

`CCN(c1ccccc1)S(=O)(=O)c1ccc(C(=O)Nc2ccccc2OC)cc1`: the inhibition is 16.8% (inactive).

Consider `COc1cc(/C=C/C(=O)OCC(=O)NCCCc2ccccc2)ccc1O`, for which the inhibition was 14.6% (inactive).

`CN(C)c1nc(Nc2ccc(Cl)c(Cl)c2)nc(N(C)C)n1`: the inhibition is -14.7% (inactive).

As for `CCc1ccc(-c2nn(-c3ccccc3)cc2CSC(=N)N)cc1`, the inhibition is 118% (active).

As to `COc1ccc(-c2sc3ccccc3c2-c2ccc(OCCN3CCOCC3)cc2)cc1`, the inhibition was 136% (active).

In the case of `CCCCn1c(SCC(=O)NCC2CCCO2)nc2ccc(N3CCOCC3)cc2c1=O` (stereo not drawn), the inhibition was 34.5% (inactive).

As to `Cc1ccc(/C=N/NC(=O)COc2ccccc2-c2ccccc2)cc1`, the inhibition was 114% (active).

Consider `COc1ccccc1-c1sc2ccccc2c1C#CC1(O)CCCCC1`, for which the inhibition was 105% (active).

For `O=C(O)CCn1cc(/C=C/C(=O)c2ccc(Cl)cc2)c(-c2cccc(Br)c2)n1`, the inhibition was 78.2% (active).

With `CC(C)Cn1c(N)c(C(=O)NCc2cccs2)c2nc3ccccc3nc21`, the inhibition is 116% (active).

Regarding `Cc1ccc(S(=O)(=O)Nc2nc(CN3CCOCC3)nc3sc(C)c(C)c23)cc1`, the inhibition is -7.69% (inactive).

`Cc1ccc(C(=O)NCC(=O)NC2CC2)cc1`: the inhibition was -14.8% (inactive).

Take `O=c1cc(N2CCCCC2)c(-c2ccccc2)nn1Cc1cccc(F)c1`: the inhibition is 76.4% (active).

For the molecule `COc1ccc(S(=O)(=O)NC(C)C(=O)Nc2cccc([N+](=O)[O-])c2)cc1` (stereo not drawn), the inhibition was -2.67% (inactive).

`COc1ccccc1N1CCN(C(=O)CSc2nnc(-c3ccoc3C)o2)CC1`: the inhibition was -0.373% (inactive).

Regarding `CC(C)CC(=O)N1CCN(Cc2cccc(Cl)c2)CC1`, the inhibition was -2.32% (inactive).

`Cc1c(Cl)cnc(NC(=O)COC(=O)C2CCCC2)c1Cl`: the inhibition is -15.8% (inactive).

`NS(=O)(=O)c1ccc(NC(=O)COC(=O)c2c3c(nc4ccccc24)/C(=C\c2ccc4c(c2)OCO4)CCC3)cc1`: the inhibition is 93.4% (active).

Regarding `CCN1C(=O)/C(=C\N2CCOCC2)SC1=S`, the inhibition was -22.1% (inactive).

Consider `COc1cc(-c2cc(C(=O)OCC(=O)Nc3ccc4c(c3)OCO4)c3ccccc3n2)cc(OC)c1OC`, for which the inhibition is -14.5% (inactive).

With `COc1cc(/C=N/O)ccc1OCc1ccc([N+](=O)[O-])cc1`, the inhibition was 1.34% (inactive).

In the case of `COc1cc2c(-c3ccc4c(c3)OCO4)c(-c3ccsc3)oc(=O)c2cc1OC`, the inhibition is 8.35% (inactive).

On to `COc1ccc(Nc2nc(-c3cccnc3)nc3ccccc23)cn1`, for which the inhibition is 2.87% (inactive).

As to `Cc1c(CC(=O)NCCCCCC(=O)O)c(=O)oc2cc3occ(-c4ccccc4)c3cc12`, the inhibition is -4.15% (inactive).

Turning to `CCCCCCC(=O)Nc1nc(C)c(-c2csc(Nc3cc(Cl)ccc3OC)n2)s1`, the inhibition is 5.64% (inactive).

Take `O=C(OCC(=O)c1cccs1)C1=COCCO1`: the inhibition is -0.0949% (inactive).

Take `C=C(Br)Cn1c(CCCC)nc2ccccc21`: the inhibition is 77.7% (active).

As to `CN(CC(=O)Nc1ccc(C(N)=O)cc1)S(=O)(=O)c1ccc2c(c1)OCCO2`, the inhibition was -1.86% (inactive).

For the molecule `COc1ccccc1OCc1nc2ccccc2s1`, the inhibition is 5.53% (inactive).

In the case of `Cc1cccc(C)c1Nc1nnc(SCC(=O)NCCCN2CCCC2=O)s1`, the inhibition was -7.62% (inactive).

For the molecule `COc1ccc(-c2nn(-c3ccccc3)cc2/C=N/Nc2ccccn2)cc1OC`, the inhibition was 10.5% (inactive).

Regarding `COc1cccc(NC(=O)COc2cccnc2[N+](=O)[O-])c1`, the inhibition is -14.1% (inactive).

Regarding `COc1ccc(-c2sc3ccc(OC)cc3c2C#Cc2ccccn2)cc1`, the inhibition was 111% (active).

In the case of `CCN(CC)c1ccc(/C=N/NC(=O)CNC(=O)c2cccnc2)cc1`, the inhibition is -7.16% (inactive).

As to `COc1cccc(CC(=O)OCC(=O)NCc2ccc3c(c2)OCO3)c1`, the inhibition was -4.31% (inactive).
